In PubChem BioAssay (NCI) one finds growth data, which are given here for six compounds.

SMILES strings stand for the structures. “And” between values parts separate entries of the source, which are not always exact repeats. Equal values may be shown once. This is part of a sample that, as a whole, favours compounds with a hit. Of some 83,000 tested, about 20% had one in any assay.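 Each cell line was grown in a 96-well plate and treated with one concentration of compound for 48 hours. Values below 10 were considered active.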 The source made the active and inactive calls.

Common to all, as to test: NCI-60 one-dose screen, 48 h (100 = growth as untreated, 0 = no growth, -100 = all killed)
What all share (conditions): 10 µM unless noted

The test system of assay [1] is HCT-15 colon.
Assay [2] relates to HT29 colon.
Assay [3] concerns SNB-75 CNS.
Assay [4] has as its system SNB-19 CNS.
Assay [5] concerns U251 CNS.
Assay [6] concerns PC-3 prostate.
Assay [7] concerns SK-MEL-5 melanoma.
Assay [8] concerns UACC-62 melanoma.
The subject of assay [9] is LOX IMVI melanoma.
The subject of assay [10] is SK-MEL-28 melanoma.
Assay [11] deals with SK-MEL-2 melanoma.
In assay [12] the test system is EKVX NSCLC.
The test system of assay [13] is SN12C renal.
Assay [14] has as its system UO-31 renal.
Assay [15] concerns TK-10 renal.
The subject of assay [16] is ACHN renal.
Assay [17] deals with CAKI-1 renal.
The subject of assay [18] is A498 renal.
The subject of assay [19] is CCRF-CEM leukemia.
The test system of assay [20] is MOLT-4 leukemia.

With `Cc1ncn(-c2ccc(/C=N/Nc3ccnc4cc(Cl)ccc34)cc2)c1C`, the growth is -59.4% (active) in assay [1]; -77.5% (active) in assay [2]; -24.2% (active) in assay [3]; 42.3% (inactive) in [4]; -81.7% (active) in assay [5]; -21.3% (active) in assay [6]. Moreover, the growth is -19.7% (active) in assay [7]; -74.4% (active) in assay [8]; -88.9% (active) in assay [9]; -79.3% (active) in assay [10]; -17.3% (active) in assay [11]; 99.8% (inactive) in [12]. Moreover, the growth is -55.8% (active) in [13]; -66.9% (active) in [14]; -11.7% (active) in [15]; -91.1% (active) in [16]; -48.9% (active) in [17]; 86.5% (inactive) in assay [18]. The figures for the growth in assay [19] and in assay [20] were 3.17% (active) and 1.04% (active), respectively.

As to `COc1ccc(-c2cnc(NC(=O)CCCCCCNC(=O)C(O)(O)C(F)(F)F)s2)cc1`, the growth in assay [1] is 4.2% (active); in assay [2], 0.86% (active); in [3], 36.8% (inactive); in [4] it was 17.5% (inactive); in assay [5], -46.4% (active); in [6] it was 17.8% (inactive). In addition, the growth is -62.2% (active) in [7]; -31.8% (active) in assay [8]; -89.5% (active) in assay [9]; 8.09% (active) in assay [10]; -27.3% (active) in assay [11]; 19.6% (inactive) in assay [12]. The growth was 3.72% (active) in assay [13]; -27.4% (active) in assay [14]; -20.1% (active) in [15]; -29.5% (active) in [16]; -39.9% (active) in assay [17]; -44.2% (active) in assay [18]. The growth in assay [19] was 18.7% (inactive); in [20] it was 6.5% (active).

With `Brc1ccc(-c2cc(-c3ccc4c(c3)OC=CO4)n[nH]2)s1`, the growth in assay [1] was 61.9% (inactive); in assay [2], 74.1% (inactive); in assay [3], 74% (inactive); in assay [4], 91.7% (inactive); in [5], 88.8% (inactive); in [6] it was 101% (inactive). The growth was 89.4% (inactive) in assay [7]; 83.2% (inactive) in assay [8]; 89.9% (inactive) in assay [9]; 91.6% (inactive) in assay [10]; 97.3% (inactive) in assay [11]; 74.6% (inactive) in assay [12]. Besides, the growth in [13] is 99.1% (inactive); in [14], 87.7% (inactive); in assay [15] it was 149% (inactive); in [16], 97.7% (inactive); in assay [17], 62.9% (inactive); in assay [18] it was 90.7% (inactive). The growth in [19] is 79.4% (inactive); in [20], 72.6% (inactive).

Turning to `N#Cc1nc(-c2ccccc2)oc1N1CCC(C2(C(F)(F)F)N=N2)CC1`, the growth in assay [1] is 102% (inactive); in [2], 102% (inactive); in [3] it was 98.7% (inactive); in [4], 102% (inactive); in assay [5] it was 97.5% (inactive); in assay [6], 97% (inactive). In addition, the growth is 99.2% (inactive) in [7]; 93.4% (inactive) in [8]; 97.1% (inactive) in [9]; 119% (inactive) in assay [10]; 97.8% (inactive) in [11]; 92.1% (inactive) in assay [12]. For the same compound, the growth in assay [13] is 119% (inactive); in assay [14], 82% (inactive); in assay [15], 116% (inactive); in assay [16], 102% (inactive); in [17] it was 84.8% (inactive); in assay [18], 85.4% (inactive). Moreover, the growth in assay [19] is 102% (inactive); in [20], 101% (inactive).

On to `CCOc1cccc(/C(N)=N/C(N)=N/c2nc3ccccc3s2)c1`, for which the growth was 49.9% (inactive) in assay [1]; 106% (inactive) in assay [2]; 87.9% (inactive) in [3]; 87.8% (inactive) in [4]; 58.3% (inactive) in assay [5]; 46.4% (inactive) in assay [6]. Moreover, the growth in assay [7] is 92.2% (inactive); in [8] it was 81.4% (inactive); in assay [9], 13.2% (inactive); in [10] it was 105% (inactive); in assay [11] it was 117% (inactive); in assay [12], 73.3% (inactive). The growth in assay [13] is 53.1% (inactive); in assay [14] it was 38.4% (inactive); in assay [15], 135% (inactive); in [16] it was 48.7% (inactive); in assay [17] it was 62.4% (inactive); in assay [18], 115% (inactive). The growth in assay [19] is 55.8% (inactive); in [20], 62.4% (inactive).

In the case of `C/C=C/CC(C)C(O)[C@H](NC(=O)[C@@H]1CCCN1C(=O)[C@](C)(CC)NC(=O)CCCCCCCCC)C(=O)N[C@@](C)(CC)C(=O)N[C@@H](CCC(N)=O)C(=O)N[C@H](CCC(N)=O)C(=O)NC(C)(C)C(=O)NC(C)(C)C(=O)N[C@@H](CCC(N)=O)C(=O)N[C@H](CC(C)C)C(=O)N[C@H](CO)CC(C)C` (stereo not given in full), the growth in assay [1] was 76.9% (inactive) and -9.08% (active); in assay [2], 89.8% (inactive) and -25% (active); in assay [3] it was 13.1% (inactive) and -93.4% (active); in assay [4], 65.8% (inactive) and -98.1% (active); in [5], 61.2% (inactive) and -77.9% (active); in assay [6], 69.8% (inactive) and -63.6% (active). Moreover, the growth in assay [7] is 7.02% (active) and -81.2% (active); in [8] it was 73.8% (inactive) and -86.4% (active); in assay [9], 40.1% (inactive) and -86.6% (active); in [10], -42.7% (active) and -100% (active); in assay [11], 108% (inactive) and -50% (active); in assay [12], 55.1% (inactive) and -69.6% (active). Moreover, the growth was 28.8% (inactive) and -51.5% (active) in assay [13]; 55.2% (inactive) and -79.7% (active) in assay [14]; 107% (inactive) and -11.3% (active) in assay [15]; 76.8% (inactive) and -79.3% (active) in [16]; 42% (inactive) and -69.1% (active) in [17]; 12.7% (inactive) and -50.9% (active) in assay [18]. In addition, the growth was 60.2% (inactive) and -40% (active) in assay [19]; 49.5% (inactive) and -8.22% (active) in assay [20].
